This is an account of results in publication PMC12136788.

First the molecules themselves.
B1: chr7:112757510:112757511:-_ENSG00000214194_ENST00000397764|hu_mus|FALSE|FALSE (ssRNA)
RNA: GGGAGUUCUACAGUCCGACGAUCCUUUCUUGCGUAUAUCCCCAAGCAAGCACAGAUGCCGGUAAUGCUGAGAACCACACCUAAUAAGAGUGCAAUCGCGUCUCCAGCUUCCACUGCUUCAACAACAGGCAGGAUCAAAAGCAGCAACAGAGGAUUGAGCAUCA
B2: chr9:49312907:49312908:-_ENSMUSG00000039542_ENSMUST00000166811|mus_hu|motif|central (ssRNA)
RNA: GGGAGUUCUACAGUCCGACGAUCAGCUGCAAUUUGGCAUUCGUCCUAUAAAAUAAGAGUCUACGUGGGAAUUGAAUUCAGCGGGAAAGGGUGACACACUUUGCAUACUGAACAAAUACAAAGUGAACAGAAAUUAUAACUUAUCAACAGAGGAUUGAGCAUCA
B3: chr6:168291551:168291552:+_ENSG00000130396_ENST00000400822|hu_hu|motif|central (ssRNA)
RNA: GGGAGUUCUACAGUCCGACGAUCGUGUUUCUUGGUUUUCUUUGGGAUGUGGUCUGGUGGCCUCCUCUUCAACUGAAAGACGGAAAUCCCUUUGUCACUUGGCCAUUCCCUGAAGAUUUGUAAAGGACACUCAUCAUCAUCAAGCAACAGAGGAUUGAGCAUCA
B4: 19737984_19738104_982_3pUTR_ENSG00000105849_ENST00000222567|human|control|control (ssRNA)
RNA: GGGAGUUCUACAGUCCGACGAUCGGUGGGGUAAAUUCGGCCUCUUCACUGUGUUUUCUUUUCUUUUUUUUCUUUUUAUGGUCACUUUGGUAACCACUGGAGUCACUGCCUUGGAAAACAGGGUCCUGGUCCUGAACUUCCUGGCAACAGAGGAUUGAGCAUCA
B5: chr1:220276048:220276049:+_ENSG00000067704_ENST00000302637|hu_hu|hu_hu_hu_mus_True|18_78 (ssRNA)
RNA: GGGAGUUCUACAGUCCGACGAUCGCAAAUUGCCUGGUUGGCGGGAAUUGUCCAAGGUUGUGUGGUCCAAACUAAAACGCUAACAGGGGAUGAGGCAUCUGUAAGAGACUCCAACUUUGGAGAAGGCCUCAGGAGGGGGAAUCUCAACAGAGGAUUGAGCAUCA
B6: chr5:143664956:143664957:-_ENSMUSG00000029580_ENSMUST00000100497|mus_mus|FALSE|FALSE (ssRNA)
RNA: GGGAGUUCUACAGUCCGACGAUCAUACAUCAAGUUGGGGGGACAAAAAAAAGGGAGGCCUCAGACCUGGGCCAUUCAGAAAUUAAAAACAAAAAUGAAGUAUUAAGGCGGAAGAUUUAAAAAAAUUUUUGCAGUACAUAAUUUCAACAGAGGAUUGAGCAUCA
B7: chr6:114281168:114281169:-_ENSG00000196591_ENST00000368632|hu_hu|hu_hu_hu_mus_True|8_98 (ssRNA)
RNA: GGGAGUUCUACAGUCCGACGAUCUUCCAUUUUUCGGUAUAAGCCAUAAUUUAGCAGCAAGUUAUGAGUCAUCCGGAUUCUAUGAGGCUUCAUGGGAUGACCCUGGCCAUAAUAAUAAUUGCCAAUAUCACAGAUUCAGUAGUACAACAGAGGAUUGAGCAUCA
B8: chr10:35314101:35314102:-_ENSG00000108094_ENST00000537177|hu_hu|FALSE|FALSE (ssRNA)
RNA: GGGAGUUCUACAGUCCGACGAUCUUCACCUGUACACAGAUAAUGUAACCAUGUAAGUUUCCUUCCACUGAAAUGUUGGCUAUAAAAUAAUUCAAACAUCUGUACACUUUUUUCUAAUUCCUGGGGAAUUGCAAACGUAGAUGACAACAGAGGAUUGAGCAUCA
B9: chr19:58207738:58207739:+_ENSMUSG00000054843_ENSMUST00000077282|mus_mus|motif|central (ssRNA)
RNA: GGGAGUUCUACAGUCCGACGAUCUAAUUGGCCACAGAGUUAACAGUAGUGUGUGACAUUGCAUUAAUUCCAUAAUUAUCGGAAAUUCAAAAAUUUUAAAGUUUUAAGAACCUGGGGGAUUCACAGUGGAUGAGGCCUGACAGCCAACAGAGGAUUGAGCAUCA
B10: chr16:75327710:75327711:-_ENSG00000153774_ENST00000283882|hu_hu|FALSE|FALSE (ssRNA)
RNA: GGGAGUUCUACAGUCCGACGAUCAUUUAAGGACAAAUUUUUAAAAGUAAAGUGAAUGAAACCAUUUGUGAUUAAGAUACAUAGACAGAACUUCAAUGUAGAAAAAAAAAAGACCUUGCUGGGAAACAGAUGAUGAGAAACACUCAACAGAGGAUUGAGCAUCA
B11: chr14:102368134:102368135:+_ENSG00000078304_ENST00000445439|hu_hu|hu_hu_hu_mus_True|48_68 (ssRNA)
RNA: GGGAGUUCUACAGUCCGACGAUCAAGAGGCUCCAUGAUCUUCACAAACUCUGAUGGUUCAAUUACAUCUAAAAUCUCUUCUAAUUCGUUUAAGAACAUUACUUCUUUUGGACUGUGAGUCUUUGGCCAGUAUUUGAGAAGUGCCAACAGAGGAUUGAGCAUCA
B12: chr14:102368134:102368135:+_ENSG00000078304_ENST00000445439|hu_hu|hu_hu_hu_mus_True|68_88 (ssRNA)
RNA: B11 RNA with C48U, G87A
B13: chr5:143664956:143664957:-_ENSMUSG00000029580_ENSMUST00000100497|mus_hu|FALSE|FALSE (ssRNA)
RNA: GGGAGUUCUACAGUCCGACGAUCUCUCAAGUUGGGGGACAAAAAAGGGGGAAGGGGGGGCACGAAGGCUCAUCAUUCAAAAUAAAACAAAAUAAAAAAGUAUUAAGGCGAAGAUUAAAAAAAUUUUGCAUUACAUAAUUUACACAACAGAGGAUUGAGCAUCA
B14: chr4:144460044:144460045:+_ENSG00000153147_ENST00000283131|hu_mus|hu_hu_hu_mus_False|98_98 (ssRNA)
RNA: GGGAGUUCUACAGUCCGACGAUCACGGUCCAUAGCCUGAAGAUCUACUUGCGGAUUCCAAUCUGAGUCAUAUAAAAUGACUACAUCAGCAGUUGCAAGAUUGAUGCCCAGACCACCAGCACGUGUGCUUAGCAUAAAUACAAACAACAGAGGAUUGAGCAUCA

Positions count from the first letter of the chain named. The full ranking holds about 24,000 sequences; the median of “enrichment r” is about 0.99, and the highest 2% start at about 3.7. What follows is part of a selection rich in the highest values, with near analogues and random picks from the rest.

This assay concerns the target T1, UNK ZnF1-3 (human, UniProt Q9C0B0 31-174).
T1 sequence: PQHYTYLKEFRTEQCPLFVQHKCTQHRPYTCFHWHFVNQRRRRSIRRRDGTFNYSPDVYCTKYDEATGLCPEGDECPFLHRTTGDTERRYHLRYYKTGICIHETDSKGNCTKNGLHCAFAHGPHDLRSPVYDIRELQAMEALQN
The experiment in a line: nsRBNS (natural sequence RNA bind-n-seq); RBNS binding buffer (assumed for nsRBNS): 25 mM Tris pH 7.5, 150 mM KCl, 3 mM MgCl2, 0.01% Triton X-100, 500 ug/ml BSA, 20 U/ml SUPERase-In, 4 C; UNK is unkempt and MSI1 is Musashi-1; names of the RNAs are library labels; protein concentration not given here; high values mean tight binding.
In the case of B1, the binding signal stood at 1.38 enrichment R.

Molecule B2 returned a binding signal of 3.41 enrichment R.

With B3, the binding signal is 0.53 enrichment R.

Consider B4, for which the binding signal amounted to 0.463 enrichment R.

As to B5, the binding signal came to 2.05 enrichment R.

B6: the binding signal turned out to be 6.75 enrichment R.

B7 yielded a binding signal of 0.99 enrichment R.

Consider B8, for which the binding signal is 1.11 enrichment R.

Molecule B9 showed a binding signal of 4.11 enrichment R.

With B10, the binding signal is 1.71 enrichment R.

Consider B11, for which the binding signal is 0.708 enrichment R.

The molecule B12 showed a binding signal of 0.758 enrichment R.

Regarding B13, the binding signal came out at 8.16 enrichment R.

For the molecule B14, the binding signal came out at 1.14 enrichment R.
